# Assay results published in PubChem BioAssay AID1851 (National Center for Advancing Translational Sciences (NCATS), 2009).
# Values joined by “and” are separate entries in the source; they are usually repeats but may differ in a detail not shown here. Equal values may be shown once. The campaign covered roughly 16,000 compounds. About 2,600 (16%) were called active. Inconclusive results (about 20%) are left out. The call rests on the fitted dose curve; in most records, active means well fitted curve in the direction sought with a large enough effect; inconclusive means small, poorly fitted or top-dose-only effect, or effect the other way; inactive means no such curve, though single readings can be large or run the other way. These entries were drawn from the full list.
# Biological target: Cytochrome P450 2D6 (Homo sapiens) (UniProt P10635)
# Sequence (P10635 whole entry, looked up): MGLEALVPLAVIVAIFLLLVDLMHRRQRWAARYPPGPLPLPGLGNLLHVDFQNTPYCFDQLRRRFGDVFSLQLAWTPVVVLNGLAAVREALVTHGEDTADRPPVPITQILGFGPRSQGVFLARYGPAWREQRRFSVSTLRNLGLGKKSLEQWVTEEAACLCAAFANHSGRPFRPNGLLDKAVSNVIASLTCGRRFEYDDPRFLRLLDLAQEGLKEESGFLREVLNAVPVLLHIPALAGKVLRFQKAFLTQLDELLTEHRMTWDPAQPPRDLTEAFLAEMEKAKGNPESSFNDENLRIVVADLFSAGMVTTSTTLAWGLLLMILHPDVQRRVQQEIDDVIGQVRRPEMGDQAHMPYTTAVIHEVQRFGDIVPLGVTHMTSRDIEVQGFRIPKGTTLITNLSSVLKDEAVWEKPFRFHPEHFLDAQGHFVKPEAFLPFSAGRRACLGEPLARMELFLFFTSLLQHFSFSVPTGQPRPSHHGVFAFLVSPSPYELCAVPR
# Assay: Cytochrome panel assay with activity outcomes
# Settings: recombinant CYP, pro-luciferin dealkylation, luminescence, p450-cyp2d6; series mostly up to 57.1 µM; activity, negative = inhibition: at the top concentration
# On the % scale 0 is the no-effect control and ±100 the full control effect.
SMILES,"activity, negative = inhibition",AC50
CC[C@H]1C2=C3C(CC[C@H]4C(OCc5ccc(F)cc5C(F)(F)F)OC[C@](C)([C@@H]34)N(C(=O)OC(C)(C)C)C2)C2COC(=O)OCC21 (stereo partly drawn),-12.1% (inactive),
CC1=C(C(N)=O)C(c2cccs2)n2nc(-c3cccc(Cl)c3)nc2N1 (stereo not drawn),-10.2% (inactive),
O=C(O)c1ccccc1NCn1c(=S)sc2ccccc21,-8.67% [at 11.4 µM] (inactive),
Cc1nc2cnc(Oc3cccc(Cl)c3)nc2n(C2CC2)c1=O,-1.54% (inactive),
Cn1c(N/N=C/c2c[nH]c3ccccc23)nc2ccccc21,,7.94 µM (active)
Cc1ccccc1-n1nc2c(c1NC(=O)c1c(-c3ccccc3Cl)noc1C)CSC2,0.2% (inactive),
O=C1C[C@@H](O)[C@@H](O)[C@H]2[C@@H]3C(=O)N(Cc4ccccc4)C(=O)[C@@H]3CC[C@H]12,-0.874% [at 11.4 µM] (inactive) and 9.9% [at 11.4 µM] (inactive),
Nc1ccc(N2CCN(C(=O)c3ccco3)CC2)cc1,-24.1% (inactive),
CCOc1ccc(NC(=O)N2CCC(C(N)=O)(N3CCCCC3)CC2)cc1,14.7% (inactive),
CNCCC=C1c2ccccc2C=Cc2ccccc21,,5.01 µM (active)
CC1CN(C(=O)CN2C(=O)NC3(CCCCCC3)C2=O)CC(C)O1 (stereo not drawn),-5.42% (inactive),
COC(=O)N1CCC2(CCN(Cc3cc(C(F)(F)F)cc(C(F)(F)F)c3)CC2)CC1,,10 µM (active)
COc1ccc2[nH]cc(CCNc3ccnc(-c4ccoc4)n3)c2c1,,12.6 µM (active)
Cc1c(CC(C)(C)C(=O)O)n(Cc2ccc(Cl)cc2)c2ccc(F)cc12,13.4% (inactive),
Cc1cc(C)nc(NN2C(=O)/C(=C/c3ccccc3)SC2=S)n1,20% (inactive),
COc1ccc(-c2nc3cnc(N4CCOCC4)nc3n(C[C@H]3CCCO3)c2=O)cc1,1.59% (inactive),
Cc1ccc(S(=O)(=O)CCCS(=O)(=O)c2ccc(C)cc2)cc1,22.6% (inactive),
O=C(CSCc1ccccc1)Nc1cccc(C(=O)Nc2ccccc2C(=O)O)c1,-0.0467% (inactive),
CCc1ccc(NC(=O)CS(=O)CC(=O)NCCCc2ccccc2)cc1 (stereo not drawn),-22.8% (inactive),
N#C/C(=C\c1cccs1)C(=O)NCC1CCCO1 (stereo not drawn),-25.9% (inactive),
NNS(=O)(=O)c1cc(C(=O)O)cc(C(=O)O)c1,5.99% [at 11.4 µM] (inactive),
COC(=O)[C@@]1(Cc2ccc(OC)cc2)[C@@H]2[C@@H](CC(=O)[C@H]2CC(=O)C(=O)N2CCCC2)CN1C(=O)c1ccccc1,-5.43% (inactive),
COc1ccc(-c2nc3cnc(N(C)C)nc3n(C[C@H]3CCCO3)c2=O)cc1,3.77% (inactive),
COc1cc(C(=O)NC(=S)Nc2cccc(-c3cc4ccccc4oc3=O)c2)cc(OC)c1OC,20.4% (inactive),
Cc1ccc(S(=O)(=O)/C(C#N)=C/c2c(N3CC(C)OC(C)C3)nc3ccccn3c2=O)cc1 (stereo not drawn),-20% (inactive),
C#CCCCO/N=C1/C[C@@H](O)[C@@H](O)[C@@H]2[C@@H]3C(=O)N(C[C@@H]4CCCO4)C(=O)[C@H]3CC[C@H]12,-7.06% [at 11.4 µM] (inactive),

SMILES,"activity, negative = inhibition",AC50
CCC/C=C(\CCC)C(NS(=O)(=O)c1ccc(Cl)cc1)c1ccccc1 (stereo not drawn),,20 µM (active)
Cc1ccc(=O)n(-c2ccccc2)c1,-4.98% (inactive),
CS(=O)(=O)N1CCN(c2ccc([N+](=O)[O-])c(NCc3ccccc3)c2)CC1,-25.9% (inactive),
Cc1ccccc1-c1nc(-c2ccc(NC(=O)c3cccs3)cc2)no1,-16.1% (inactive),
CC1(C)Cc2ccccc2C(NNC(=O)c2ccncc2)=N1,,7.94 µM (active)
COc1cc(C2C(C(=O)c3cccs3)=C(O)C(=O)N2Cc2ccco2)cc(OC)c1OC (stereo not drawn),17.7% (inactive),
C=CCNC(=O)c1ccc2nc(-c3ccccc3)c(-c3ccccc3)nc2c1,-22.7% (inactive),
Nc1nnnn1/N=C\c1ccc(Cl)c([N+](=O)[O-])c1,17% (inactive),
O=c1c(-c2ccc(F)c(F)c2)nc2cncnc2n1-c1ccccc1,-7.35% (inactive),
Cc1c(NC(=O)Nc2c(Cl)cccc2Cl)c(=O)n(-c2ccccc2)n1C,-4.06% [at 11.4 µM] (inactive),
O=C(Nc1ccccc1Cl)c1ccn[nH]1,-6.64% (inactive),
C[C@@H]1C[C@@H]2[C@H]3CCC4=CC(=O)C=C[C@]4(C)[C@]3(Cl)[C@@H](O)C[C@@]2(C)[C@@]1(O)C(=O)CO,15% (inactive),
COC(=O)N1CCC[C@@]2(CCN(C(=O)Nc3ccc(OC)cc3)C2)C1,-5.4% (inactive),
Cc1ccc(S(=O)(=O)NCCSc2nnnn2C)cc1,2.18% (inactive),
N[C@@H](C(=O)O)c1ccc(C(=O)O)c(O)c1,1.24% (inactive),
CN1CCN(c2ncc3nc(-c4ccc(Cl)cc4)c(=O)n(C4CC4)c3n2)CC1,8.63% (inactive),
CCC[C@@H]1C[C@@]1(CCC)C(NC(=O)OCc1ccccc1)c1ccc(-c2ccccc2)cc1 (stereo partly drawn),,7.94 µM (active)
COc1ccccc1NC(=O)Cn1nnc(-c2ccccc2NC(=O)c2cc3ccccc3oc2=O)n1,-3.14% (inactive),
O=C(CCNC(=O)c1ccc(Br)o1)NCc1ccccn1,-9.12% (inactive),
CC(=O)c1c(C)[nH]c(C(=O)COc2ccc(C#N)cc2)c1C,-9.11% (inactive),
O=C(CCNC(=O)Cn1ccc2ccccc2c1=O)NCCCN1CCN(c2ccc(F)cc2)CC1,,10 µM (active)
O=C(N/N=C/c1c(Nc2cccc(C(F)(F)F)c2)nc2ccccn2c1=O)c1ccccc1,-3.29% (inactive),
CCOC(=O)c1c(NC(=O)Cn2nc([N+](=O)[O-])c(Br)c2C)sc2c1CCC(C)C2 (stereo not drawn),1.74% (inactive),
CN(C)CCCN1CCC2(CCC(C(C)(C)C)CC2)CC1,9.19% [at 11.4 µM] (inactive),
C/C(CCN1CCCCc2nc(C)c(C)cc21)=N\OC[C@@H](C)[C@H](OCc1ccccc1)C(C)C,-1.58% [at 11.4 µM] (inactive),
CCOC(=O)C(=CNc1cccc(C)c1C)C(=O)OCC,,1.58 µM (active)

SMILES,"activity, negative = inhibition",AC50
Cc1noc(C)c1-c1cncnc1NCCN1CCOCC1,-18.3% (inactive),
O=C(O)Cc1nn(Cc2ccc(Br)cc2F)c(=O)c2ccccc12,1.91% (inactive),
Cc1[nH]n2c(=O)c(C#N)c(-c3ccccc3)nc2c1-c1ccccc1,1.51% (inactive),
CCSc1nnc(-c2ccccc2NC(C)=O)c(=O)[nH]1,-26.1% (inactive),
O=C(N/N=C1/C[C@@H](O)[C@@H](O)[C@@H]2[C@@H]3C(=O)N(Cc4ccccc4)C(=O)[C@H]3CC[C@@H]12)OCc1ccccc1,9.46% [at 11.4 µM] (inactive),
Cc1ccc(C(=O)NC(=S)NCC(=O)c2ccccc2)cc1,-0.0035% (inactive),
COc1cccc2c(=O)c(C(=O)NCc3cccs3)c[nH]c12,,12.6 µM (active)
CS(=O)(=O)Nc1cccc(-c2nc(NCc3ccccc3)c3ccccc3n2)c1,,20 µM (active)
O=C(NCCc1cccs1)C1CC(c2c(Cl)cccc2Cl)=NO1 (stereo not drawn),,5.01 µM (active)
O=C(Nc1ccccc1)OC[C@H](CN1CCCCC1)OC(=O)Nc1ccccc1,,0.398 µM (active)
Brc1ccc2ncnc(Nc3cccc4ccccc34)c2c1,,14.1 µM (active)
Cc1cc(NC(=O)c2cc(C(C)C)on2)no1,20.3% (inactive),
CCSc1nc2nc(C)cc(C)n2n1,0.804% (inactive),
COc1ccc(CCNC(=O)CC(NS(=O)(=O)c2ccc(NC(C)=O)cc2)C(C)C)cc1OC (stereo not drawn),-8.43% (inactive),
CCOC(=O)Cn1nnc2c(sc3nc4c(c(-c5ccc(Cl)cc5)c32)CCC4)c1=O,-12.5% (inactive),
O=C1c2ccccc2C(=O)c2c(NC3CCCCC3)ccc(Nc3ccc(S(=O)(=O)O)cc3)c21,-10.8% [at 11.4 µM] (inactive),
O=C(O)CSc1nc2ccccc2[nH]1,9.25% [at 11.4 µM] (inactive),
COC(=O)c1c(NC(=O)C(C)(C)C)sc2c1C(C(=O)OC)CC2 (stereo not drawn),12.1% (inactive),
S=c1nc[nH]c2c1ncn2Cc1ccco1,1.42% [at 11.4 µM] (inactive),
CC(C)NC(=O)c1ccc(-c2cccc(C(F)(F)F)c2)o1,-3.7% (inactive),
COCCNC(=O)CCCCCn1c(=S)[nH]c2ccccc2c1=O,-1.04% (inactive),
Cc1cc(Cl)ccc1Oc1ncc(-c2ccc(Cl)cc2)cn1,24% (inactive),
COC(=O)[C@@H]1C[C@H]1[C@@H](NC(=O)c1cccnc1)c1ccccc1,-11.1% (inactive),
Cc1ccc(NS(=O)(=O)c2ccc(OCC(=O)Nc3cccc([N+](=O)[O-])c3)c(C)c2)cc1,-97.9% (inactive),
CN(C)c1ccc(-c2nccc(Nc3ccc(F)cc3)n2)cc1,,20 µM (active)
COc1ccc2oc(-c3ccc(C)c(NC(=O)CSc4ccc(Cl)cc4)c3)nc2c1,,2.51 µM (active)

SMILES,"activity, negative = inhibition",AC50
CC(C)CCNC(=S)NC1CCCC1,-17.1% (inactive),
Cc1nc(NC(N)=S)sc1C(=O)Nc1ccccc1,23.2% (inactive),
CC(=O)[C@@H]1[C@@H]2C(=O)N(C3CCCCC3)C(=O)[C@@H]2C2c3ccccc3C=CN21 (stereo partly drawn),-46.3% (inactive),
COC(=O)c1c(NC(C)=O)sc(Cc2ccccc2)c1C,,25.1 µM (active)
O=S(=O)(O)CCCc1cccc2ccccc12,7.84% [at 11.4 µM] (inactive),
CCOC(=O)c1oc2ccccc2c1NC(=O)c1ccc2c(c1)OCO2,,3.55 µM (active)
O=C(N/N=C/c1cccc(OC2CSC2)c1)c1ccccc1O,-21.8% (inactive),
Cc1nn(Cc2ccccc2Cl)c(C)c1NC(=O)CCCn1nc(C)c([N+](=O)[O-])c1C,-6.51% (inactive),
COc1cccc(Cn2c(=O)c(CCc3ccccc3)nc3cnc(N(C)C)nc32)c1,-1.17% (inactive),
COc1ccc(NC(=S)Nc2ncccc2C)c(OC)c1,-10.3% (inactive),
C/C(O)=C\c1nc2ccccc2oc1=O,-0.0426% (inactive),
COc1cc2c(cc1OC)C(C(=O)Nc1ccc3c(c1)OCCO3)C(c1cccnc1)N(C)C2=O (stereo not drawn),0.677% (inactive),
Cc1sc(NC(=O)c2ccc(OCC(C)C)cc2)c(C(N)=O)c1-c1ccc(Cl)cc1Cl,6.82% (inactive),
Cc1ccc(C(=O)NCCCN2CCOCC2)cc1N1CCCC1=O,-4.62% (inactive),
O=C(NCc1ccccc1Cl)C1CCN(S(=O)(=O)N2CCC3(CC2)OCCO3)CC1,-3.92% (inactive),
COc1ccc(Br)cc1C(=O)Nc1ccc(Cc2ccncc2)cc1,,0.0398 µM (active)
CCNC(=O)c1ccc(-n2nc(C)cc2-c2ccccc2)cc1,6.71% (inactive),
Nc1ccc(C(=O)N/N=C/c2ccccc2)cc1,7.05% (inactive),
CCOc1ccc(N2C(=O)CN=C2Nc2ccccc2Cl)cc1,-13.5% (inactive),
Cc1ccc(Cl)cc1N1CCN(S(=O)(=O)c2ccc3c(c2)OCCO3)CC1,7.2% (inactive),
CN1[C@H](CC(=O)c2ccccc2)CCC[C@H]1C[C@H](O)c1ccccc1,,25.1 µM (active)
CCCCCCN(CCCCCC)C(=O)Cc1c(-c2ccc(F)cc2)[nH]c2ccccc12,-3.8% (inactive),
COc1ccc(-c2nnc(SCc3cccc(C)c3)n2N)cc1,,14.1 µM (active)
O=S(=O)(c1ccccc1)N1CN2CN(C1)CN(S(=O)(=O)c1ccccc1)C2,2.33% [at 11.4 µM] (inactive),
CCOC(=O)c1cncc(C(=O)O)c1,4.25% (inactive),
